Source: the supplement of paper PMC8253809
Values joined by “and” are separate entries in the source; they are usually repeats but may differ in a detail not shown here. Identical values can stand only once.

Tests used:
Test in all cases: growth inhibition (% activity, log2 RLU normalised to DMSO / staurosporine); higher = more growth inhibition
Conditions in all cases: 33 µM
DIPGX29 = system: DIPGX29 (H3.3 K27M diffuse intrinsic pontine glioma line)
Method in brief: (§1)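 Approved drugs, at a single final concentration of about 33 μM, were applied in triplicate to pHGG cell lines and H9-derived neural stem cells for 7 days at 37 °C, 5% CO2. The growth-inhibition value is the replicate median of log2-transformed CellTiter-Glo luminescence normalised per plate to % activity between solvent and positive control wells.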

DIPGX37 = system: DIPGX37 (H3.3 K27M diffuse intrinsic pontine glioma line)
Method in brief: as §1

DIPGX7 = system: DIPGX7 (H3.3 K27M diffuse intrinsic pontine glioma line)
Method in brief: as §1

DIPGX9 = system: DIPGX9 (diffuse intrinsic pontine glioma line)
Method in brief: as §1

HGGX39 = system: HGGX39 (paediatric high-grade glioma line)
Method in brief: as §1

HGGX6 = system: HGGX6 (H3.3 G34R paediatric high-grade glioma line)
Method in brief: as §1

HNSC = system: HNSC
Method in brief: as §1

SUDIPGIV = system: SUDIPGIV (diffuse intrinsic pontine glioma line)
Method in brief: as §1

SUDIPGVI = system: SUDIPGVI (diffuse intrinsic pontine glioma line)
Method in brief: as §1

SUDIPGXIII = system: SUDIPGXIII (diffuse intrinsic pontine glioma line)
Method in brief: as §1

Structure (SMILES)	growth inhibition (DIPGX29)	growth inhibition (DIPGX37)	growth inhibition (DIPGX7)	growth inhibition (DIPGX9)	growth inhibition (HGGX39)	growth inhibition (HGGX6)	growth inhibition (HNSC)	growth inhibition (SUDIPGIV)	growth inhibition (SUDIPGVI)	growth inhibition (SUDIPGXIII)
Nc1nc2ccc(OC(F)(F)F)cc2s1	2.99%	4.46%	3.41%	4.59%	2.04%	2.46%	4.46%	-0.776%	2.57%	1.66%
COc1cc(/C=C/C(=O)CC(=O)/C=C/c2ccc(O)c(OC)c2)ccc1O	-0.948%	1.27%	1.4%	0.547%	0.698%	1.98%	-1.04%	-2.56%	0.323%	-11.1%
Nc1nc(=O)c2c([nH]1)NCC(CNc1ccc(C(=O)N[C@@H](CCC(=O)O)C(=O)O)cc1)N2C=O (stereo not given in full)	-0.552%	0.652%	-1.46%	-0.907%	-0.954%	-0.876%	0.438%	-1.59%	0.511%	-0.342%
C[C@@H]1CCN(C(=O)CC#N)C[C@@H]1N(C)c1ncnc2[nH]ccc12	0.671%	-1.72%	0.986%	-0.0672%	1.55%	-3.29%	19.9%	-0.0962%	-2.08%	1.44%
CNC(=C[N+](=O)[O-])NCCSCc1ccc(CN(C)C)o1	2.69%	2.65%	5.27%	2.2%	4.25%	0.922%	9.82%	1.43%	1.91%	-0.737%
Cc1nc2n(c(=O)c1CCN1CCC(c3noc4cc(F)ccc34)CC1)CCCC2O (stereo not given)	-0.21%	-0.0675%	0.542%	0.251%	1.52%	-1.12%	23.4%	2.36%	-0.7%	-0.0722%
OCCOCCN1CCN(C2=Nc3ccccc3Sc3ccccc32)CC1	0.62%	0.529%	4.12%	1.36%	2.86%	2.19%	0.74%	-0.167%	-0.798%	1.66%
COc1cccc(N(C)C(=S)Oc2ccc3c(c2)CCCC3)n1	2.16%	1.79%	1.25%	2.82%	2.33%	1.82%	1.51%	0.755%	2.8%	1.12%
CN(C)c1ccc(O)c2c1C[C@H]1C[C@H]3[C@H](N(C)C)C(=O)C(C(N)=O)=C(O)[C@@]3(O)C(=O)C1=C2O	-4.52%	-0.19%	0.692%	-1.39%	3.12%	-2.93%	5.14%	2.56%	-1.8%	1.96%
CNCCc1ccccn1	0.924%	1.45%	1.21%	1.11%	2.84%	1.49%	1.31%	1.96%	4.33%	-0.14%
CCN(CC)C(=S)SSC(=S)N(CC)CC	1.19%	3.53%	5.8%	10.8%	3.44%	3.72%	50%	-0.505%	1.15%	0.0312%
Oc1ccc(/C=C/c2cc(O)cc(O)c2)cc1	2.03%	-0.532%	4.05%	1.48%	1.37%	2.36%	3.97%	-5.92%	1.29%	-0.764%
CCCCOc1cc(C(=O)NCCN(CC)CC)c2ccccc2n1	8.77%	4.81%	9.69%	3.99%	6.11%	5.06%	13.1%	2.91%	3.16%	1.33%
CNC(CC(C)C)C(=O)NC1C(=O)NC(CC(N)=O)C(=O)NC2C(=O)NC3C(=O)NC(C(=O)NC(C(=O)O)c4cc(O)cc(O)c4-c4cc3ccc4O)C(O)c3ccc(c(Cl)c3)Oc3cc2cc(c3OC2OC(CO)C(O)C(O)C2OC2CC(C)(N)C(O)C(C)O2)Oc2ccc(cc2Cl)C1O (stereo not given)	-1.35%	-1.91%	-1.76%	-1.16%	-1.53%	-2.38%	-0.899%	-0.924%	-4.84%	-0.803%
Cc1ccc(NC(=O)c2ccc(CN3CCN(C)CC3)cc2)cc1Nc1nc(-c2cccnc2)cs1	8.55%	4.57%	8.77%	6.79%	15.1%	9.96%	9.74%	7.78%	9.06%	2.08%
CCOc1nc2cccc(C(=O)O)c2n1Cc1ccc(-c2ccccc2-c2nnn[nH]2)cc1	0.354%	-0.496%	0.489%	-0.089%	0.622%	1.65%	1.93%	-0.153%	0.98%	-0.345%
CC(C)C[C@H](NC(=O)[C@H](O)[C@H](N)Cc1ccccc1)C(=O)O	1.26%	0.0198%	0.163%	-1%	-2.32%	1.9%	0.429%	-2.58%	0.754%	0.189%
O=C(O)Cc1ccccc1Nc1c(Cl)cccc1Cl	-1.37% and -2.99% and -0.71%	-1.99% and -1.73% and 0.418%	-1.57% and -1.88% and -1.25%	-1.08% and -0.109% and -0.719%	-2.62% and -2.86% and 0.69%	0.514% and 2.52% and -0.0763%	-3.6% and -4.25% and -2.46%	-6.51% and -6.18% and -5.78%	-1.69% and -1.9% and -1.43%	-0.705% and -7.4% and 0.367%

Structure (SMILES)	growth inhibition (DIPGX29)	growth inhibition (DIPGX37)	growth inhibition (DIPGX7)	growth inhibition (DIPGX9)	growth inhibition (HGGX39)	growth inhibition (HGGX6)	growth inhibition (HNSC)	growth inhibition (SUDIPGIV)	growth inhibition (SUDIPGVI)	growth inhibition (SUDIPGXIII)
CCN(CC)C(=O)C1(c2ccccc2)CC1CN (stereo not given)	0.721%	0.301%	0.852%	0.846%	0.86%	2.42%	1.54%	1.15%	2.57%	0.599%
COC1=C(OC)C(=O)C(CCCCCCCCCCO)=C(C)C1=O	3.13%	3.03%	2.61%	2.12%	2.64%	3.84%	5.4%	1.6%	3.24%	2.03%
N[C@H](C(=O)O)[C@H](O)c1ccc(O)c(O)c1	-1.91%	-2.48%	-1.18%	-0.989%	-1.97%	-1.74%	-3.73%	-1.1%	-1.43%	-4.54%
CCCCCOC(=O)Nc1nc(=O)n([C@@H]2O[C@H](C)[C@@H](O)[C@H]2O)cc1F	-0.544%	1.13%	0.087%	0.193%	1.46%	0.0555%	-0.694%	-0.463%	0.998%	1.54%
NC(N)=Nc1nc(CSCC/C(N)=N/S(N)(=O)=O)cs1	-1.68%	-1.77%	-1.85%	-0.682%	-0.78%	-1.75%	-0.722%	-1.56%	-8.72%	-0.00988%
NC(=O)c1cnccn1	-1.43%	0.819%	-1.41%	-0.339%	-2.81%	1.4%	-0.255%	-2.49%	0.0834%	1%
Cc1ncc([N+](=O)[O-])n1CC(O)CCl (stereo not given)	1.6%	-0.696%	3.64%	1.89%	2.83%	1.22%	6.21%	1.59%	4.35%	0.346%
COc1ccc([C@@H]2Sc3ccccc3N(CCN(C)C)C(=O)[C@@H]2OC(C)=O)cc1	-1.14%	-1.86%	0.795%	-0.923%	-2.92%	-0.0969%	-0.232%	-1.32%	-1.92%	0.713%
Nc1c2c(nc3ccccc13)CCCC2	-2.45%	1.21%	-2.4%	-0.673%	-0.0323%	-0.396%	-4.73%	1.29%	-2.15%	-0.353%
COc1cc2c(cc1Cc1cccc(Cl)c1F)c(=O)c(C(=O)O)cn2[C@H](CO)C(C)C	1.03%	1.4%	3.52%	3.93%	4.45%	0.0329%	19.8%	9.68%	1.61%	5.02%
CC(C(=O)O)c1cccc(C(=O)c2ccccc2)c1 (stereo not given)	-0.509%	-1.31%	-0.656%	-0.0225%	1.05%	0.639%	0.455%	-5.26%	1.35%	-0.582%
O=C(O[C@H]1CN2CCC1CC2)N1CCc2ccccc2[C@@H]1c1ccccc1	1.49%	-0.261%	-0.506%	-0.425%	1.75%	0.102%	-0.949%	-0.487%	1.06%	1.13%
O=C(O)COCCN1CCN(C(c2ccccc2)c2ccc(Cl)cc2)CC1 (stereo not given)	1.96%	2.21%	3.97%	2.72%	4.64%	3.15%	3.36%	-0.252%	2.48%	0.283%
CN1CCN(CCCN2c3ccccc3Sc3ccc(Cl)cc32)CC1	4.66%	1.44%	9.7%	-0.83%	3.02%	1.39%	13.3%	-0.567%	-3.14%	-0.277%
O=C(O)C1=CO[C@@H](O[C@@H]2O[C@H](CO)[C@@H](O)[C@H](O)[C@H]2O)[C@@H]2C(CO)=CC[C@H]12	-3.84%	-2.61%	-0.0942%	-1.59%	-2.13%	-4.13%	9.11%	-1.22%	-7.67%	-1.52%
O=C(O)CCCN1CCC(O[C@@H](c2ccc(Cl)cc2)c2ccccn2)CC1	-0.326%	0.504%	-0.839%	-1.86%	0.636%	-0.646%	-1.58%	-0.161%	0.268%	0.355%
CC(C)(C)c1cc(C(C)(C)C)c(NC(=O)c2c[nH]c3ccccc3c2=O)cc1O	7.53%	4.87%	25.1%	8.47%	22.4%	15.2%	11.9%	9.36%	2.56%	2.28%
